# Laboratory results reported in PubChem BioAssay (NCATS).
# Results filed as inconclusive are left out. Active and inactive are the calls of the source. Unless noted, no rule for the calls is given here.
# How the values were obtained:
# [1] = qHTS Assay for Identifying Gametocytocidal Compounds (AID 743244; active = well fitted curve in the direction sought with a large enough effect; an effect the other way counts as inactive or inconclusive; also: potency is read from the fitted curve at half-maximal effect;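 as to max response: % is scaled to controls: 0 for no effect and ±100 for the full control effect; actives lower the fluorescent signal which means gametocytes are killed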); settings: P. falciparum 3D7 stage III-V gametocytes, alamarBlue, 72 h; max response: stronger effect = lower value
# How it was run: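 3D7 gametocytes, stages III–V, 20,000/well; cpd 72 h, 37 °C/5% CO2; + alamarBlue 24 h; fluor. Ex 525/Em 598.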
# [2] = qHTS profiling for inhibitors of Plasmodium falciparum (3D7) proliferation (AID 743322);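 also: infected erythrocytes exposed to compound for 72 h before lysis; 100% = DMSO vehicle wells and 0% = 0.29 µM artemisinin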; settings: P. falciparum 3D7 proliferation; at 28.7 µM (top of the series) unless noted
# How it was run: (§1)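 Erythrocytes infected with P. falciparum (0.3% parasitemia, 2.5% hematocrit) incubated with compounds 72 h at 37 C, 5% CO2. Lysis with saponin/Triton buffer containing SYBR Green I, overnight at room temperature in the dark; DNA fluorescence (485/535 nm) normalised to 0.29 uM artemisinin and DMSO.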
# [3] = qHTS profiling for inhibitors of Plasmodium falciparum (DD2) proliferation (AID 743323); settings: lower = more inhibition; at 28.7 µM (top of the series) unless noted
# How it was run: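 Parasite proliferation measured via DNA-dye fluorescence, as uninfected erythrocytes lack DNA. Cultures at 0.3% parasitemia and 2.5% hematocrit incubated 72 h with compound; signal scaled between vehicle and 0.29 uM artemisinin wells.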
# [4] = qHTS profiling for inhibitors of Plasmodium falciparum (HB3) proliferation (AID 743324; active = well fitted curve in the direction sought with a large enough effect; an effect the other way counts as inactive or inconclusive;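 also: 100% = DMSO vehicle wells and 0% = artemisinin-treated control wells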); settings: Plasmodium falciparum HB3 blood-stage proliferation; at 28.7 µM (top of the series) unless noted
# How it was run: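 P. falciparum HB3 grown in erythrocytes (0.3% parasitemia, 2.5% hematocrit final) with compound for 72 h at 37 C, 5% CO2. Parasite DNA detected by SYBR Green after saponin/triton lysis overnight; normalized to 0.29 uM artemisinin and DMSO.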
# [5] = qHTS profiling of the MIPE4 collection as inhibitors of Plasmodium falciparum (3D7) proliferation (AID 743344);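 also: scaled between DMSO vehicle wells and 0.29 µM artemisinin as full inhibition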; settings: P. falciparum 3D7 in erythrocytes, SYBR Green DNA fluorescence, 72 h; at 28.5 µM (top of the series) unless noted
# How it was run: as §1
# [6] = qHTS profiling of the MIPE4 collection as inhibitors of Plasmodium falciparum (DD2) proliferation (AID 743345); settings: P. falciparum Dd2 in erythrocytes, SYBR Green DNA, 72 h; at 28.5 µM (top of the series) unless noted
# How it was run: as §1
# [7] = qHTS profiling of the MIPE4 collection as inhibitors of Plasmodium falciparum (DD2) proliferation (Rep 2) (AID 743346); settings: P. falciparum Dd2 in erythrocytes, SYBR Green DNA, 72 h; at 28.5 µM (top of the series) unless noted
# How it was run: as §1
# [8] = qHTS profiling of the MIPE4 collection as inhibitors of Plasmodium falciparum (HB3) proliferation (AID 743347);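 also: plate controls were DMSO vehicle wells for no effect and artemisinin wells for full effect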; settings: P. falciparum HB3 in erythrocytes, SYBR Green DNA, 72 h; at 28.5 µM (top of the series) unless noted
# How it was run: as §1
# [9] = High-throughput drug toxicity screening in the BPDCN cell line Cal-1 (AID 1224825); settings: Cal-1 BPDCN cell viability, qHTS; at 45.8 µM (top of the series) unless noted
# How it was run: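 Exponentially growing Cal-1 cells, 500 per well in phenol red-free RPMI with 10% FBS, were exposed to compounds for 48 h at 37 °C, 5% CO2. Viability was read by CellTiter-Glo luminescence and normalised to DMSO (100%) and 9.2 uM bortezomib (0%).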
# [10] = qHTS assay for measurement of the activity of small molecule inhibitors on Zika virus induced Caspase-3 activity in human iPSC derived neural progenitor cells (hNPCs) (AID 1224857; active = well fitted curve in the direction sought with a large enough effect; an effect the other way counts as inactive or inconclusive; also: nearly all actives have a fitted effect of over 65% in size; also: potency is read from the fitted curve at half-maximal effect)
# How it was run: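 Cells were plated at 350 per well and grown 16 to 20 hours. Compound pretreatment lasted one hour, after which ZIKV (2 FFU/cell) was added for 6 hours. Percent inhibition was normalized between uninfected and infected controls.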
# [11] = qHTS assay for measurement of the activity of small molecule inhibitors on Zika virus induced Caspase-3 activity in human astrocytoma cells (AID 1224859; active = well fitted curve in the direction sought with a large enough effect; an effect the other way counts as inactive or inconclusive; also: potency is read from the fitted curve at half-maximal effect)
# How it was run: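 Percent inhibition of virus-induced caspase-3/7 signal is calculated against uninfected and ZIKV-infected control cells. Cells are SNB-19, infected at 2 FFU/cell for 6 h after 1 h compound exposure.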
# [12] = High-throughput drug toxicity screening in the BPDCN cell line Gen2.2 (AID 1224824); settings: Gen2.2 BPDCN cells; at 45.8 µM (top of the series) unless noted;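 also: cells exposed to compounds for 48 h before reading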
# How it was run: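 Gen2.2 cells, 500 per well in phenol red-free RPMI with 10% FBS, exposed to compounds 48 h at 37 C, 5% CO2; viability by CellTiter-Glo luminescence. Percent activity scaled to DMSO (100%) and 9.2 uM bortezomib final (0%).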
Compound,max response [1],remaining parasite growth % (stronger effect = lower value) [2],"activity, percent of control [3]","remaining proliferation (% of control), lower = more inhibition [4]","parasite growth, % of DMSO control [5]","parasite growth remaining, % of DMSO control (lower = more inhibition) [6]","parasite growth, % of control (lower = inhibition) [7]","growth, % of control [8]",viability (% of control) [9],Potency [10],Potency [11],"cell viability, % of control (lower = more cytotoxic) [12]",Potency [1]
CCCCc1ccc(NS(=O)(=O)c2ccc(C)c(C(=O)N3CCN(c4cccc(C)c4C)CC3)c2)cc1,17% (inactive),37.4%,96.6%,92.7%,232%,99.3%,59.2%,257%,99.3%,inactive,inactive,–,–
CC(C)(CO)[C@@H](O)C(=O)NCCC(=O)O,-8.71% (inactive),–,–,–,92.1%,101%,114%,102%,107%,–,inactive,85%,–
O=c1cc(-c2ccc(O)c(O)c2)oc2cc(O)cc(O)c12,–,–,–,–,13%,–,27.8%,14%,68.6%,–,inactive,264%,–
CO[C@H]1O[C@@H]2O[C@@]3(C)CC[C@@H]4[C@@H](C)CC[C@@H]([C@H]1C)[C@@]24OO3,–,–,–,–,20.7%,7.38%,9.94%,46%,31.3%,–,–,62.1%,11.8 nM (active)
COc1nc(C)cnc1NS(=O)(=O)c1cccnc1-c1ccc(-c2nnco2)cc1,18.4% (inactive),63.7%,88%,91.9%,100%,100%,74.5%,100%,142%,inactive,inactive,–,–
CC(NCCc1ccc(O)cc1)C(O)c1ccc(O)cc1 (stereo not drawn),–,–,–,–,85%,102%,73.8%,–,107%,–,inactive,91%,–
CCC(=C(c1ccc(O)cc1)c1ccc(OCCNC)cc1)c1ccccc1,–,–,–,–,5.26%,15.1%,13.1%,–,4.15%,–,inactive,16.9%,–
CCC(C)SSc1ncc[nH]1 (stereo not drawn),–,–,–,–,86.2%,94.1%,89.6%,–,6.97%,–,inactive,7.07%,–
O=c1[nH]c(=O)n([C@H]2C[C@@H](O)[C@@H](CO)O2)cc1C(F)(F)F,–,–,–,–,62.3%,62%,91.9%,36.7%,13.9%,–,inactive,118%,–
O=C(NCCCCN1CCOCC1)c1cc2ccccc2o1,–,–,–,–,89%,99.3%,41.5%,–,109%,inactive,inactive,–,–
Cc1cnc(CNC(=O)c2c(=O)c3ccc(N4CCCN(C)CC4)nc3n3c2sc2ccccc23)cn1,–,–,–,–,6.1% [at 9.64 µM],8.18% [at 9.64 µM],13.1% [at 9.64 µM],3.84% [at 9.64 µM],1.44% [at 23.2 µM],inactive,inactive,–,–
NC(N)=Nc1nc(CSCCC(N)=NS(N)(=O)=O)cs1,–,–,–,–,–,98.2%,84.9%,92.7%,50.4%,inactive,inactive,–,–
O=C(c1ccc(C(=O)N2CCC(N3CCCC3)CC2)c(Nc2ccccc2)c1)N1CCC(N2CCCC2)CC1,–,–,–,–,–,–,33.2%,–,113%,–,inactive,–,–
CN(C)S(=O)(=O)c1ccc2c(c1)C(=Cc1cc3c([nH]1)CCCC3)C(=O)N2,–,–,–,–,22.9%,22.5%,30%,8.5%,35.3%,inactive,inactive,–,–
Oc1cc(O)cc(C=Cc2ccc(O)c(O)c2)c1,–,–,–,–,–,76.7%,32.1%,50.9%,3.72%,23500 nM (active),4180 nM (active),–,–
O=C(NC[C@H](O)CO)c1ccncc1Nc1ccc(I)cc1F,–,–,–,–,60.9%,101%,56.7%,54.8%,12.1%,inactive,inactive,–,–
O=S(=O)(NCCNCC=Cc1ccc(Br)cc1)c1cccc2cnccc12,–,–,–,–,35.6%,19.2%,35.5%,33.3%,57.7%,inactive,inactive,–,–
CC1CNc2c(cccc2S(=O)(=O)N[C@@H](CCCN=C(N)N)C(=O)N2CC[C@@H](C)C[C@@H]2C(=O)O)C1 (stereo partly drawn),–,–,–,–,82.3%,91.3%,101%,86.9%,6.64%,inactive,inactive,–,–
CCCCC[C@H](O)C=C[C@H]1[C@H](O)CC(=O)[C@H]1CCCCCCC(=O)O,–,–,–,–,71.4%,133%,71.7%,103%,93.2%,inactive,–,–,–
NS(=O)(=O)c1ccc(Nc2nc(OCC3CCCCC3)c3[nH]cnc3n2)cc1,–,–,–,–,–,13.9%,24.8%,11%,9.86%,–,inactive,–,–
Cc1ccc2c(c1)c1c(n2CCc2ccc(C)nc2)CCN(C)C1,–,–,–,–,113%,55.3%,49.2%,135%,90.5%,–,inactive,–,–
O=C(C=Cc1ccc(O)cc1)c1ccc(O)cc1O,–,–,–,–,–,52.6%,39.1%,–,4.05%,1660 nM (active),2090 nM (active),–,–
CC(=O)OCC(=O)[C@@]1(O)CC[C@H]2[C@@H]3CCC4=CC(=O)C=C[C@]4(C)[C@@H]3[C@@H](O)C[C@@]21C,–,–,–,–,77.8%,102%,81.3%,80.7%,58.1%,inactive,inactive,–,–
